Source: PubChem BioAssay AID686979 (National Center for Advancing Translational Sciences (NCATS), 2013)
Among all 420,000 compounds or so, about 50,000 (12%) were called active. About 26% were inconclusive and are not listed. Only a selection was taken, and actives are over-represented in it overall. A number with no mark means an inactive call. The call rests on the fitted dose curve; in most records, active means well fitted inhibition curve with a large enough effect; inconclusive means small, poorly fitted or top-dose-only effect; inactive means flat fitted curve, though single readings scatter.
On the % scale 0 is the no-effect control and ±100 the full control effect; potency means the concentration at half of the fitted maximal effect.

Experiment: qHTS for Inhibitors of human tyrosyl-DNA phosphodiesterase 1 (TDP1): qHTS in cells in presence of CPT; further: nearly all actives have a fitted effect of over 55% in size
Settings: chicken DT40 Tdp1-/-;hTDP1 cells + 20 nM CPT, ATP luminescence, 48 h; series mostly up to 46.2 µM; activity change, negative = growth inhibition: at the top concentration
Outline: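 Chicken DT40 Tdp1-/- cells stably complemented with human TDP1 were seeded at 400 cells/well in medium containing 20 nM camptothecin, exposed to pin-transferred compounds, and grown at 37 °C for at least 48 hr. Viability was read as ATP luminescence.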
For `Cc1nc2nc(C)c(CCC(=O)N3CCN(c4ccccc4)CC3)c(C)n2n1`, the “activity change, negative = growth inhibition” value was -0.967%. In the case of `Cc1noc(C)c1S(=O)(=O)N(C)C[C@H]1OCCCC[C@@H](C)Oc2ccc(NC(=O)CCCN(C)C)cc2C(=O)N([C@H](C)CO)C[C@@H]1C`, the “activity change, negative = growth inhibition” value is reported as -18.5%. With `O=C(CO/N=C/c1ccc(OC(F)F)cc1)NCc1ccc(F)cc1` the “activity change, negative = growth inhibition” value was -2.12%. For `COc1cccc(C(=O)NNS(=O)(=O)c2ccc(F)cc2)c1`, the “activity change, negative = growth inhibition” value was 0.492%. In the case of `CCc1ccc2c(c1)NC(=O)C2(C)Cc1ccc(OC(F)(F)F)cc1` (centres undefined), the Potency is reported as 20.6 µM (active). In the case of `CCNC(=S)NCC`, the “activity change, negative = growth inhibition” value is reported as 8.89%. With `COc1ccccc1CNC(=O)CSc1nc(=O)n(Cc2ccncc2)c2c1CCC2` the “activity change, negative = growth inhibition” value was -0.437%. In the case of `CCN(CC)c1ccc(NC(=O)Cn2nc3c(cc2=O)CCCC3)c(C)c1`, the “activity change, negative = growth inhibition” value is reported as -21.6%. In the case of `CCOc1ccc(S(=O)(=O)c2cn(Cc3ccccc3)c3ccc(OCC)cc3c2=O)cc1`, the Potency is reported as 13 µM (active). With `CC(=O)c1cc(-c2ccccc2)[nH]c1N1CCCC1` the Potency was 16.4 µM (active). In the case of `CCn1c(N)c(Br)c(=O)[nH]c1=O`, the “activity change, negative = growth inhibition” value is reported as -19.5%. With `C=CCc1cc(C)ccc1OCCCn1ccnc1` the “activity change, negative = growth inhibition” value was -5.81%. In the case of `CCn1c(SCc2ccccc2)nc2c(c1=O)SCC2`, the “activity change, negative = growth inhibition” value is reported as -21.4%. In the case of `CCN(CC)S(=O)(=O)c1ccc(-c2cn3ccc(C)cc3n2)cc1`, the “activity change, negative = growth inhibition” value is reported as -7.04%. In the case of `COc1ccc(CCNC(=O)COC(=O)c2cc(=O)c3ccccc3o2)cc1`, the “activity change, negative = growth inhibition” value is reported as 2.28%. With `COC(=O)Cc1csc(Nc2c(C)n(C)n(-c3ccccc3)c2=O)n1` the “activity change, negative = growth inhibition” value was 5.14%. In the case of `CCOc1ccc(N(CC)S(=O)(=O)N2CCCC(C(=O)Nc3ccc(C(C)=O)cc3)C2)cc1` (centres undefined), the Potency is reported as 20.6 µM (active). With `CC(C)N(C(=O)[C@H]1C[C@H](CC(=O)NC(C)(C)C)C(=O)N2CCc3c([nH]c4ccc(Cl)cc34)[C@]12C)C(C)C` the Potency was 7.31 µM (active). In the case of `CCOC(=O)COn1c(=O)c(-c2ccc(OCC)cc2)[n+]([O-])c2ccccc21`, the “activity change, negative = growth inhibition” value is reported as -16.7%. For `CCc1nn(CC(=O)NCC(C)c2ccccc2)c(=O)c2cc3occc3n12` (centres undefined), the “activity change, negative = growth inhibition” value was -15.7%. For `Cc1nc2ccccc2c(C(=O)O)c1-c1ccccn1`, the “activity change, negative = growth inhibition” value was -9.02%. With `CCCCOC(=O)Cn1c(=O)n(CC(=O)OCCCC)c2cc(C)ccc21` the “activity change, negative = growth inhibition” value was -31.3%. For `O=C(C=CC(=O)Nc1ccc(F)cc1F)Nc1ccc(F)cc1F`, the “activity change, negative = growth inhibition” value was 4.15%. In the case of `COC(=O)C1=C(C)N=C2SC(C)C(=O)N2C1/C=C/c1ccccc1` (centres undefined), the “activity change, negative = growth inhibition” value is reported as -1.89%. In the case of `CCn1c(C(C)NC(=O)c2ccc(C)cc2)n[nH]c1=S` (centres undefined), the “activity change, negative = growth inhibition” value is reported as -6.68%. For `Cc1nc2ccc(S(=O)(=O)N(C)CC(=O)NC(C)c3ccccc3)cc2s1` (centres undefined), the “activity change, negative = growth inhibition” value was -11.6%. With `O=Cc1c(NCCc2cccc(F)c2)c2ccccc2[nH]c1=O` the “activity change, negative = growth inhibition” value was 1.42%. For `CC(=O)Nc1ccccc1OC(C)C(=O)N1CCC(C)CC1` (centres undefined), the “activity change, negative = growth inhibition” value was -10.5%. In the case of `COc1ccc(-n2nnnc2-c2nc3ccccc3s2)cc1`, the “activity change, negative = growth inhibition” value is reported as 13.4%. With `CCCCCn1c(=O)[nH]c2cc(C(=O)Nc3ccc(F)cc3)ccc2c1=O` the Potency was 20.6 µM (active). With `Cc1cccc(CNS(=O)(=O)c2ccc(-c3cnc(C4CC4)o3)cc2)c1` the Potency was 16.4 µM (active). In the case of `Brc1ccccc1C1Nc2cccc3cccc(c23)N1`, the “activity change, negative = growth inhibition” value is reported as -21.6%. With `Cc1ccc(SCCC(=O)NC(C(C)C)C(C)C)cc1` the “activity change, negative = growth inhibition” value was -19.8%. In the case of `CSCCC(NC(=O)COc1ccccc1)C(=O)OCCOc1ccc(Br)cc1` (centres undefined), the “activity change, negative = growth inhibition” value is reported as -7.17%. In the case of `COCCN(C(=O)CC1CCCCC1)c1c(N)n(CC(C)C)c(=O)[nH]c1=O`, the “activity change, negative = growth inhibition” value is reported as -7.04%. In the case of `Cc1ccc(C(O)P(=O)(OC(C)C)c2ccc(N(C)C)cc2)cc1` (centres undefined), the “activity change, negative = growth inhibition” value is reported as 11.2%. With `CCCCC[C@H]1CN(C2CCCCC2)C(=O)[C@@H]1CC(=O)NCc1ccc(OC)cc1` the Potency was 16.4 µM (active). In the case of `CC(=O)c1c(C)oc2ccc(NS(=O)(=O)c3ccccc3)cc12`, the “activity change, negative = growth inhibition” value is reported as -27%. For `Cc1ccc(C(=O)NCC(=O)OCC(=O)Nc2cccc(S(=O)(=O)N3CCCC3)c2)cc1C`, the “activity change, negative = growth inhibition” value was -26.5%. For `Cc1ccc(Cl)cc1NC(=O)C(C)n1nnc2sc(-c3ccccc3)cc2c1=O` (centres undefined), the “activity change, negative = growth inhibition” value was -17.5%. With `O=S(=O)(/N=C(/Nc1ccccn1)c1ccccc1)c1ccc(Cl)cc1` the “activity change, negative = growth inhibition” value was 3.49%. In the case of `O=S(=O)(NCCCN1CCOCC1)c1ccc(F)c(Cl)c1`, the “activity change, negative = growth inhibition” value is reported as -21.1%. For `CC(C)(C)N(CC#CCC(O)(c1ccccc1)C1CCCC1)CCO` (centres undefined), the “activity change, negative = growth inhibition” value was -0.352%. For `O=C(Nc1ccccc1-c1ccccc1)c1ccccc1[N+](=O)[O-]`, the “activity change, negative = growth inhibition” value was -5.27%. In the case of `O=C(Nc1ccccc1N1CCCCC1)c1cccc(F)c1`, the Potency is reported as “inactive”. With `COc1ccc(C(=O)NCCNc2ccc([N+](=O)[O-])cn2)cc1` the “activity change, negative = growth inhibition” value was -12.2%. With `N#Cc1ccc(C(=O)Nc2nc(-c3cccs3)c(C(=O)C(F)(F)F)s2)cc1` the Potency was 1.64 µM (active). With `O=C(COC(=O)c1n[nH]c2ccccc12)Nc1ccccc1Br` the “activity change, negative = growth inhibition” value was -3.17%. In the case of `CC(=O)NC(=O)c1ccccc1O`, the “activity change, negative = growth inhibition” value is reported as 1.83%. In the case of `COc1ccc(-c2nnc(-c3ccc4ccccc4c3)o2)cc1`, the “activity change, negative = growth inhibition” value is reported as -22.7%. With `O=[N+]([O-])c1cc(S(=O)(=O)N2CCCC2)ccc1NN=C1CCCC1` the “activity change, negative = growth inhibition” value was -19.3%. For `CC(=O)Nc1cccc(C(=O)OCC(=O)NCc2cc(C)c(O)c(C)c2)c1`, the “activity change, negative = growth inhibition” value was 3.43%. For `CC(C)N(Cc1nnc(-c2ccc(Cl)cc2)o1)C(=O)C1=COCCO1`, the Potency was 9.2 µM (active). For `CCS(=O)(=O)c1ccc2c(c1)N(S(=O)(=O)c1ccccc1)CC(C(=O)O)O2` (centres undefined), the “activity change, negative = growth inhibition” value was 4.61%.
